An excerpt weighted towards active compounds, which were near 2.5% of everything screened.
HTT-AS act – Primary qHTS for Identification of Small Molecule Activators of Huntingtin-Antisense Promoter Activity. HEK293 HTT-AS promoter firefly luciferase reporter, 24 h; response scale: percent change from vehicle, -100% = no light. Potency, µM (highest dose often 57.5 µM), for the others: at the highest dose activity change, positive = activation, hits mostly activators. actives 0.24% (n = 48,000); note: potency is the fitted concentration of half-maximal effect; nearly all actives have a fitted effect of over 55% in size
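HEK293 cells carrying firefly luciferase reporters were seeded at 2,500 per well in Opti-MEM and cultured for 24 h. They were then treated with compounds at up to 57.5 uM final for 24 h at 37 degrees C before Dual-Glo luminescence readout.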
GALK inhibitor – qHTS Assay for Inhibitors of Human Galactokinase (GALK): NCGC Sytravon Library Screen | P51570 | recombinant GALK, Kinase-Glo ATP luminescence, 1 h | 44,000 tested, under 10 active | Potency, µM (highest dose often 57.5 µM), for inactives: at the top dose activity, negative = inhibition, actives largely listed as inhibitors;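 note: plate controls were full GALK reaction for no effect and reaction lacking GALK for full effect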
Target sequence (P51570 whole entry, looked up): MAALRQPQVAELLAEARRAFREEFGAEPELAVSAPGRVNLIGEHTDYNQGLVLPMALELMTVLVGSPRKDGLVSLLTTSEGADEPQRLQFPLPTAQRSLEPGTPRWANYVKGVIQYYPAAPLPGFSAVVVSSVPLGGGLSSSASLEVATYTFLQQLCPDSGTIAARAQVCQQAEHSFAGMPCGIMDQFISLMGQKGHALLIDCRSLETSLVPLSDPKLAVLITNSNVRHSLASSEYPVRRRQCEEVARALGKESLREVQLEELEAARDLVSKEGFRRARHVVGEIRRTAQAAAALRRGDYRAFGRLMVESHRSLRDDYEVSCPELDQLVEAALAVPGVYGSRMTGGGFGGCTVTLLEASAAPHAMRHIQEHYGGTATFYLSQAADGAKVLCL
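Luminescent ATP-depletion readout (Kinase-Glo Plus, 10 min) after 1 h RT reaction of 5 nM GALK, 35 uM ATP, 100 uM galactose, pH 8.0 HEPES buffer. Decreased kinase activity scored as inhibition.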
NTMT1 inh – Primary qHTS for Inhibitors of N-terminal methyltransferase 1 (NTMT1): MTaseGlo Assay; N-terminal Xaa-Pro-Lys N-methyltransferase 1 (Homo sapiens), Q9BV86; actives 2.5% (n = 59,000); NTMT1 MTase-Glo SAH luminescence, purified enzyme; Potency, µM (series often up to 114 µM), for inactives: at the top dose activity change, negative = inhibition, hits mostly inhibitors; AID 1645870, 2021;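 note: potency is the fitted concentration of half-maximal effect; plate controls were DMSO vehicle for no effect and no enzyme for full effect; nearly all actives have a fitted effect of over 65% in size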
Target sequence (Q9BV86 whole entry, looked up): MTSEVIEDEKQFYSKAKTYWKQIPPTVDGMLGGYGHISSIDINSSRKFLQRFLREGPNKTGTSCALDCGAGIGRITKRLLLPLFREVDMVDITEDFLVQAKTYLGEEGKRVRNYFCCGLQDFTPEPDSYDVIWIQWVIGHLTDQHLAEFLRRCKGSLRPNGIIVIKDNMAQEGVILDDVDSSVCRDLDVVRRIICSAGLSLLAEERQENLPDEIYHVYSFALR
FH mod – Identification of activators of human fumarate hydratase by quantitative high-throughput screening; Fumarate hydratase, mitochondrial (Homo sapiens), P07954; FH coupled MDH/diaphorase resazurin fluorescence, 15 min; Potency, µM (highest dose often 79.9 µM), for inactives: top-dose activity change, negative = inhibition, hits mostly inhibitors; actives 0.22% (n = 54,000); note: potency is the fitted concentration of half-maximal effect; % is set by controls: 0 for no effect and ±100 for the full control effect; the screen sought activators but most active calls are inhibition curves; nearly all actives have a fitted effect of over 45% in size
HTT prom inh – Primary qHTS for Identification of Small Molecule Inhibitors of Huntingtin Promoter Activity; Potency, µM (series often up to 57.5 µM), inactives show at the top dose activity change, negative = inhibition, usual class: inhibitors; HEK293 HTT promoter firefly luciferase reporter, 24 h; actives 0.93% (n = 48,000); note: potency is the fitted concentration of half-maximal effect; nearly all actives have a fitted effect of over 50% in size
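Quantitative HTS used concentration series of up to 57.5 uM final on HEK293 luciferase reporter cells, 24 h at 37 degrees C. Readout was Dual-Glo firefly luminescence.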
An asterisk follows results filed as active; ? = inconclusive; / = no result given; ! = not confirmed by another sample; [ ] = remark or other dose. Calls come from the whole dose curve; as a rule, active = well fitted curve in the direction sought with a large enough effect; inconclusive = small, poorly fitted or top-dose-only effect, or another doubt; inactive = no such curve, though single readings can be large; an effect the other way counts as inactive or inconclusive.

SMILES	HTT-AS act	GALK inhibitor	NTMT1 inh	FH mod	HTT prom inh
C[C@@H]1CN(CC(=O)N2CC(C)(C)c3ncc(Cc4ccc(F)cc4)cc32)[C@@H](CN2CCOC[C@H]2C)CN1	/	/	79.4µM*!	/	/
COc1cc([C@@H]2c3cc4c(cc3[C@@H](O[C@@H]3O[C@@H]5CO[C@@H](c6cccs6)O[C@H]5[C@H](O)[C@H]3O)[C@H]3COC(=O)[C@H]23)OCO4)cc(OC)c1O	/	/	-10.4%	/	/
COc1ccc(C(=O)N(Cc2cc(OC)c(OC)c(OC)c2)c2ccccn2)cc1	-25.8%	-4.9%	?	-4.2%	?
Cc1ccc(-c2cc(C(=O)NCc3ccc(S(N)(=O)=O)cc3)c3ccccc3n2)cc1C	/	/	-8.5%	/	/
COc1ccc(C(=O)NCCc2csc(-c3ccc(Cl)cc3)n2)cc1	-18.7%	-1.8%	-1.5%	?	?
Cc1cccc(-n2nnc(-c3nc(-c4cccs4)no3)c2N)c1C	0.355µM*	-3.7%	4.7%	3.1%	103.5%
CCc1ccc(CNC(=O)c2c(C)oc3ncnc(N4CCOCC4)c23)cc1	-30.0%	2.3%	2.2%	-6.1%	?
COc1cc(Oc2ccnc3cc(OC)c(OC)cc23)ccc1NC(=O)NC(C)c1nccs1 (stereo unspecified)	-24.6%	/	79.4µM*!	0.7%	-13.5%
COc1ccc2cc3cc(C(=O)N4CCN(c5cccc(C(F)(F)F)c5)CC4)sc3nc2c1	-14.8%	1.0%	5.6%	4.7%	-14.2%
O=S(=O)(Nc1nccs1)c1ccc(Nc2nc(-c3ccccc3)cs2)cc1	/	/	3.3%[57.5 µM]	/	/
CCCCC1CCC(CCCC(C)CCC(=O)O)CC1 (stereo unspecified)	-13.6%	8.4%	44.7µM*	1.3%	-27.4%
O=C(Nc1ccc(S(=O)(=O)Nc2nccs2)cc1)C1CCC2(CCC2)CC1	/	/	8.2%	/	/
COc1cc(OC)cc(C(=O)Nc2ccc3nc4n(c(=O)c3c2)CCCCC4)c1	?	6.3%	44.7µM*	-14.6%	69.2%
Cc1cc(Nc2ncnc3ccc(-c4ccc(CNCCS(C)(=O)=O)o4)cc23)ccc1Oc1ccn2ncnc2c1	-43.8%	/	21.5µM*!	-2.9%	?
O=C(Nc1ccc(Br)cc1)c1ccc(Br)c(S(=O)(=O)N2CCCCC2)c1	-26.3%	?	0.5%	-15.2%	12.6µM*
CCC(=O)N1CCc2cc(Br)cc(S(=O)(=O)N3CCCC(C(=O)Nc4ccc(OC)cc4OC)C3)c21 (stereo unspecified)	-10.7%	6.7%	89.1µM*	-41.0%	-1.3%
C=CC(=O)Nc1cc2c(Nc3ccc(F)c(Cl)c3)ncnc2cc1C#CC(C)(C)N1CCN(C)CC1	-16.1%	/	?	0.8%	-3.1%
Cc1cc(-c2ccc(C)c(S(=O)(=O)N3CCOc4ccc(Cl)cc43)c2)on1	-34.6%	5.5%	-6.2%	-41.2%	28.2µM*
COc1cccc(N2C(=O)c3ccccc3C2=O)n1	/	/	-12.1%	/	/
COc1cc(OC2CCN(C)CC2)ccc1Nc1ncc2c(n1)n(C1CCCC1)c(=O)n2C	-24.6%	/	-5.0%	4.1%[53.3 µM]	-26.7%
COc1ccccc1CNC(=O)c1ccc(-c2nc(CN3CCc4ccccc43)c(C)o2)cc1	-36.6%	-2.3%	10.8%	-30.0%	17.8µM*
CC[C@@H]1C(=O)N(C)c2cnc(Nc3ccc(C(=O)NC4CCN(C)CC4)cc3OC)nc2N1C1CCCC1	-26.3%	/	25.1µM*!	6.2%[53.3 µM]	-10.6%
Oc1ccc(C=Cc2cc(O)cc(O)c2)cc1	?	/	?	-24.1%[53.3 µM]	19.9%
COc1ccccc1NC(=O)c1c(NCc2ccc(C)o2)sc2c1CCCCC2	3.5%	1.5%	28.2µM*	-19.7%	7.9%
Cc1ccc(OCCn2c(CCNC(=O)c3cccc(C(F)(F)F)c3)nc3ccccc32)cc1	/	/	3.7%[57.5 µM]	/	/
SMILES	HTT-AS act	GALK inhibitor	NTMT1 inh	FH mod	HTT prom inh
O=C(Nc1cc(Cl)cc2c1[nH]c1cnccc12)c1cccnc1	-41.1%	/	17.8µM*!	0.2%[53.3 µM]	0.6%
CC1Cc2ccccc2N1C(=O)Cc1nc(N2CCOCC2)cc(=O)[nH]1 (stereo unspecified)	/	/	0.8%	/	/
CCCNC(=O)Nc1ccc(Oc2ncnc3cc(OC)c(OC)cc23)cc1Cl	-10.1%	/	17.1%[57.5 µM]	1.2%	-8.0%
COc1cc(-c2nc3ncccn3c2Nc2ccc(C)cc2C)ccc1O	-8.3%	3.2%	-13.4%	?	6.5%
CCCCC#Cc1nc(NC)c2ncn([C@@H]3O[C@H](CO)[C@@H](O)C3O)c2n1 (stereo partly specified)	/	/	/	-8.1%[53.3 µM]	/
Cc1cc2c(s1)c1cnn(Cc3ccc(Cl)cc3)c(=O)c1n2C	/	/	89.1µM*	/	/
O=C(O)c1ccc2c(c1)C(=O)N([C@]1(C(=O)O)C[C@H]1c1ccccc1)C2=O	/	/	9.1%[57.5 µM]	/	/
Cc1csc(CNc2ncnc3ccc(-c4ccoc4)cc23)c1	/	/	-10.6%	/	/
c1cncc(CNc2ncnc3ccc(-c4ccoc4)cc23)c1	/	/	-8.9%	/	/
CCCCCCCCCCCC1=C(O)C(=O)C=C(O)C1=O	-26.2%	/	44.7µM*!	-7.6%[53.3 µM]	-17.7%
Cc1nc(C)c(-c2ccc(SCC(=O)Nc3ccc(Cl)c(Cl)c3)nn2)s1	-31.8%	-3.7%	12.6%	-6.9%	17.8µM*
Brc1ccc(-c2nc3ccccn3c2Nc2ccc3c(c2)OCCO3)o1	?	1.1%	?	?	-20.3%
CC[C@H](C)[C@@H]([C@@H](CC(=O)N1CCC[C@H]1[C@H](OC)[C@@H](C)C(=O)N[C@@H](Cc1ccccc1)c1nccs1)OC)N(C)C(=O)[C@@H](NC(=O)[C@H](C(C)C)N(C)C)C(C)C	/	/	14.1%	/	/
CC(=O)Nc1cccc(NC(=O)CSc2nccn2Cc2ccco2)c1	-3.4%	-4.8%	-2.2%	-3.3%	?
COc1ccc(-c2nc3c4ccccc4n(CC(=O)N4CCN(c5ccc(F)cc5)CC4)c(=O)n3n2)cc1	-2.6%	6.9%	89.1µM*	-11.9%	-2.1%
CN1CCN(C(=O)[C@H](Cc2ccc(O[S+](=O)([O-])c3cccc4cnccc34)cc2)N[S+](=O)([O-])c2cccc3cnccc23)CC1	/	/	-1.0%	/	/
Cc1ccc(Cl)cc1-n1ncc2c(Nc3cccc(C)c3C)ncnc21	-18.3%	2.6%	5.62µM*	?	?
Nc1c(S(=O)(=O)O)cc(Nc2ccc(Nc3nc(Cl)nc(Nc4ccc(S(=O)(=O)O)cc4)n3)c(S(=O)(=O)O)c2)c2c1C(=O)c1ccccc1C2=O	/	/	/	5.01µM*	/
COc1ccc(N2CCN(CCCNC(=O)c3ccc4nc(N5CCCCC5)sc4c3)CC2)cc1	-55.7%	-0.3%	22.4µM*	-12.5%	?
O=C1C(SCCO)=C(SCCO)C(=O)c2ccccc21	/	/	/	7.94µM*	/
Cc1nc2c(-c3ccccc3)c(C)[nH]n2c(=O)c1Cc1ccc(Br)cc1	-65.5%	8.0%	?	9.3%	12.6µM*
O=C(Nc1ccc(F)nc1)Nc1nnc(-c2ccncc2)s1	/	/	-1.4%	/	/
COc1cc2c(cc1O)CC[C@@H]1[C@@H]2CC[C@]2(C)[C@@H](O)CC[C@@H]12	/	/	35.5µM*	-23.3%[53.3 µM]	/
